# Data: the supplement of paper PMC3334620
# Whole data set: some 33,000 sequences, median “E-score (-0.5 to 0.5)” near -0.016, cut for the highest 2% near 0.3. What follows is part of a selection rich in the highest values, with near analogues and random picks from the rest.
# Biological target: T1, Yer184c (UniProt P39961)
# T1 sequence: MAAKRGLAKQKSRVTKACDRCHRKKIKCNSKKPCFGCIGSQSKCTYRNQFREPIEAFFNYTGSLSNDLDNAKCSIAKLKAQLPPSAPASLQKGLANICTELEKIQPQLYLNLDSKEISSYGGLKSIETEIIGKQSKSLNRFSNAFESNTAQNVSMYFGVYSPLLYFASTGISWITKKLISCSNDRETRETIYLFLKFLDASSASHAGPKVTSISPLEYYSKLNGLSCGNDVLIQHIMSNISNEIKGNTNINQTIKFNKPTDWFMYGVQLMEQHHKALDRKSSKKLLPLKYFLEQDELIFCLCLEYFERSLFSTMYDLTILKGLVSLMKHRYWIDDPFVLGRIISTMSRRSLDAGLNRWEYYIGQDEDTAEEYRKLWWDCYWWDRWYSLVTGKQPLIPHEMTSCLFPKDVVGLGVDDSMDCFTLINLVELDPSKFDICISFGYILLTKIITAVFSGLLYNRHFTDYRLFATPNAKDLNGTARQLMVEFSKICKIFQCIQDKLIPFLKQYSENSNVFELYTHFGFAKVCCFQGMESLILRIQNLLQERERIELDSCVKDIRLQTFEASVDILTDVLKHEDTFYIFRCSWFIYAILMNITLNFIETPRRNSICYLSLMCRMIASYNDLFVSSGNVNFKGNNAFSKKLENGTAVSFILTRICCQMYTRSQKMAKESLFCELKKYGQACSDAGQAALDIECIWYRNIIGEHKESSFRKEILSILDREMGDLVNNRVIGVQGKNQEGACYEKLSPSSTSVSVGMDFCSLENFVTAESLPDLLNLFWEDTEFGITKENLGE
# Test: PBM E-score (8-mer binding enrichment) (E-score (-0.5 to 0.5)); higher = stronger / more preferred TF binding
# Conditions: protein concentration: 100 nM; construct: GST-full length
# Summary of the method: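 Using PURExpress in vitro transcription/translation, GST-tagged yeast transcription factors were made in full-length or DNA-binding-domain form. These were applied at about 100-200 nM to double-stranded universal all-10-mer Agilent arrays, and bound protein was detected with fluorescent anti-GST. Scans were normalised with masliner before the Universal PBM Analysis Suite assigned E-scores to ungapped eight-base words pooled with their reverse complements.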
row,Sequence,PBM E-score
1,CTCGGCGC,0.357
2,GTCCGGAA,0.429
3,CTGTGCTA,-0.119
4,ACGGACCA,0.327
5,GCGGACAA,0.298
6,CGTATAAC,0.106
7,ACTCGGCC,0.121
8,AGATGGGA,-0.194
9,AGCTCCAG,-0.151
10,GAATCTGC,0.12
11,TATATATA,0.424
12,ATAGGAGG,-0.285
13,ACAACGGT,-0.0406
14,ACGGAATC,0.301
15,ACCCTCCC,0.0834
16,AGTCCGAT,0.19
17,ACGCCGAG,0.328
18,CTCCGGTC,0.248
19,GGGCTAGA,-0.183
20,ATTTAATA,0.313
21,CGGTGGTC,-0.0197
22,CCTTCGGC,0.219
23,AATTGACA,0.0558
24,ACTGCCGA,0.262
25,GCTTCGCA,-0.163

row,Sequence,PBM E-score
1,GATGTTCC,0.239
2,CAGTCGCG,-0.189
3,CCCGGCCG,0.371
4,AAGCGTGT,-0.217
5,ATTTCGTC,-0.0283
6,CGGGGGGA,-0.373
7,AGAATTTA,0.121
8,CCAGATCA,0.135
9,AACGAAGT,-0.0531
10,GGTTCCGA,0.278
11,ACGAACTA,0.157
12,ACCGAAGT,0.136
13,CCGGTAAG,0.369
14,ATGGAATA,0.127
15,GCGGATGA,0.125
16,ACTCCGAG,0.233
17,AAAATTAT,0.316
18,TCCGGCAA,0.339
19,CTCCGAGA,0.247
20,GCCGAAGA,0.315
21,TGCAAACA,-0.168
22,AAGCTAAT,0.162
23,CCGGACTA,0.273
24,AGGCAAGA,-0.112
25,CAATTCCG,0.315

row,Sequence,PBM E-score
1,CATATATA,0.28
2,TCTCTTAA,0.126
3,CACCCGGC,0.15
4,AGGCGATA,-0.12
5,ATTCCGCG,0.242
6,ATTTCTTG,0.216
7,CGATATTA,0.343
8,CCGATTCC,0.164
9,AGTGCCGG,0.337
10,ATAGAAAG,-0.0692
11,CCGGAAGC,0.329
12,AGAGATCC,-0.00438
13,AGCCGACT,-0.00308
14,AAAATTAG,0.227
15,ACAATCGT,-0.28
16,CGCCGACA,0.18
17,CTACCCAC,-0.304
18,AGCTCCGA,0.251
19,CTAAAGGC,-0.0965
20,GCCTGCTA,-0.0406
21,CGGGCCGA,0.308
22,AATGCCGT,0.304
23,CCAAAGCG,-0.0768
24,GACGCATA,0.0516
25,GCTCCGTA,0.205

row,Sequence,PBM E-score
1,ACCTTACG,0.00591
2,CGGAAACC,0.188
3,GGACTTTA,0.156
4,AGTGCACT,0.067
5,GATGGACA,0.183
6,CATAATTA,0.233
7,CCGATGCA,0.157
8,CGGAGCCG,0.309
9,ATGTTCCA,0.016
10,CGAGGTTA,-0.00293
11,GCTACAGA,-0.185
12,GCGGAAGC,0.105
13,ATATATTC,0.319
14,GGATCCGA,0.242
15,CCTCGGCC,0.257
16,AGCCGGCG,0.372
17,CTTCGGAA,0.394
18,CCCGGCGA,0.236
19,GATCCGCC,0.0797
20,ACCGAAGC,0.1
21,TCGGTAGA,0.307
22,AAGAGCAA,-0.0457
23,GGGGGGAC,-0.445
24,ACTCGGCT,0.209
25,GTTGGACA,-0.0236

row,Sequence,PBM E-score
1,TGGCTAAA,0.0133
2,AGAACAGA,0.0872
3,GCTTCGGA,0.304
4,AAGCTCCT,-0.237
5,ATCAAGCG,0.0135
6,CCGCGGTA,0.345
7,GCTGTGCC,-0.0243
8,ACGGACAA,0.27
9,ATTTTCGC,0.111
10,CCTCCTTA,-0.179
11,CGGCTTCC,0.198
12,TGGAACAA,0.195
13,ACGCCGCC,-0.0562
14,CCCTACCC,-0.256
15,CCGGAACC,0.363
16,CGCCGGCA,0.345
17,ATTTTAAC,0.028
18,GGCGGGAA,0.0413
19,ACGGATAT,0.339
20,CCGGCAAC,0.293
21,ACCCGGAG,0.348
22,CCCCGCGA,-0.0621
23,GTCTTTCA,-0.0723
24,TATTCTAA,0.181
25,ATTCCAGC,-0.0455

row,Sequence,PBM E-score
1,CAACATCG,0.0608
2,AAATGATA,0.162
3,GCGGATAA,0.224
4,CCCGGCAC,0.0863
5,CGGTAAAA,0.305
6,AGGCATTA,-0.187
7,CGGACGAA,0.353
8,ATCTTCAA,0.187
9,CAGCGGCG,0.0785
10,AATTATCG,0.305
11,ACGGAACA,0.303
12,CATTCCGA,0.278
13,CGGACAAG,0.234
14,GCCCATCC,-0.224
15,AATTCCCA,-0.123
16,GGGAAATA,0.0562
17,TCAAGCCA,-0.0394
18,CCCGAGCC,0.155
19,AAATGATC,-0.0261
20,ACGGCTTC,0.0891
21,CCCGGAAC,0.298
22,GTACAATA,0.188
23,ATCGGTCC,0.0402
24,TACCAAAA,0.0716
25,ATCTTTTC,0.0824

row,Sequence,PBM E-score
1,AAACCCGG,0.337
2,AAATTATA,0.205
3,CATCTTGC,0.0249
4,CCGGAGTC,0.235
5,GCGGAACC,0.268
6,GAAGGGAA,-0.203
7,GAGTCGTA,-0.0554
8,GCTTTCGA,-0.0696
9,CGGCCCCA,-0.282
10,CACCAAAG,0.0906
11,ATCCGGTA,0.206
12,CGGAACCA,0.338
13,GGTCGGAA,0.225
14,AATGGCCG,0.0612
15,GCCGAGTA,0.262
16,CGAACCGC,0.189
17,CTTGGATC,-0.0713
18,CGGATCAC,0.277
19,GGCCATAA,-0.102
20,AGTTAGTG,0.00554
21,AACGGATC,0.306
22,GGGAACAC,0.221
